Rows were chosen to be rich in hits. Some 3.6% of all compounds tested hit in one or more screens of this group.
Rango-impB inh – inhibitors of Rango-importin beta complex formation; 340,000 tested, 0.031% active; Rango CFP/YFP FRET sensor + importin beta, 45 min; Potency, µM (highest dose often 92.2 µM), for inactives: at the top dose inhibition of complex formation; AID 540263; Q14974; calls by dose curve;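 also: potency is read from the fitted curve at half-maximal effect; 0% = DMSO wells and 100% = buffer wells lacking importin beta; nearly all actives have a fitted effect of over 15% in size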
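FRET biosensor Rango (snurportin 1 IBB between N-terminal EYFP and C-terminal Cerulean), 50 nM in PBS/1 mM DTT/0.02% Tween-20/0.1% BSA, preincubated 5 min RT with compound; 0.125 microM importin beta added, 45 min RT, CFP/YFP FRET ratio read.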
Rango release inh – inhibitors of RanGTP-induced Rango-importin beta complex dissociation; O95149+P62826; Biochemical FRET Rango-importin beta, RanGTP-induced dissociation; Potency, µM (series often up to 46.1 µM), for inactives: top-dose activity change, negative = inhibition; 340,000 tested, 0.071% active; AID 540253; calls by dose curve; also: potency is read from the fitted curve at half-maximal effect; % of control where 0% means no effect; nearly all actives have a fitted effect of over 45% in size
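Rango FRET biosensor (snurportin-1 IBB flanked by N-terminal EYFP and C-terminal CFP10) at 0.1 uM, with 0.25 uM importin beta in PBS, 1mM DTT, 0.02% Tween-20, 0.1% BSA. 0.6 uM Ran, 2mM GTP and 0.2 uM RCC1 were then added for 45 min at room temperature. Inhibition read as loss of FRET rise.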
PLK1 PBD block – inhibitors of human PLK1 polo-box domain binding. P53350. Plk1 PBD binding of FITC phosphopeptide, fluorescence polarization. Potency, µM, inactives show max response, negative = inhibition, actives largely listed as inhibitors. 360,000 tested, 2.8% active. AID 720504; also: potency is read from the fitted curve at half-maximal effect; series mostly up to about 57 µM; % is scaled to controls: 0 for no effect and ±100 for the full control effect; nearly all actives have a fitted effect of over 65% in size
PI5P4K alpha inh – PI5P4K alpha (human) kinase inhibition; P48426; PI5P4Kalpha enzyme, ADP-Glo luminescence, 60 min; active compounds read low; max response, %; 330,000 tested, 1.2% active; active = max response of -50% or lower; inconclusive = between -30% and -50%; inactive = -30% or higher; also: value at the top dose of about 77 µM; % is scaled to controls: 0 for no effect and ±100 for the full control effect
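Enzyme plus substrate dispensed, test compounds pinned in, then ATP (5 microM final) added. After 60 min at RT, ADP-Glo reagent 1 for 45 min and reagent 2 for 30 min preceded luminescence imaging.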
VDR inh – vitamin D3 receptor (human) inhibition | AID 504847 | Potency, µM, without a hit: max response, negative = inhibition, usual class: inhibitors | 400,000 tested, 0.93% active | VDR-SRC2-3 peptide fluorescence polarization, 2 h | P11473; also: potency is read from the fitted curve at half-maximal effect; % is scaled to controls: 0 for no effect and ±100 for the full control effect
Target sequence (P11473 whole entry, looked up): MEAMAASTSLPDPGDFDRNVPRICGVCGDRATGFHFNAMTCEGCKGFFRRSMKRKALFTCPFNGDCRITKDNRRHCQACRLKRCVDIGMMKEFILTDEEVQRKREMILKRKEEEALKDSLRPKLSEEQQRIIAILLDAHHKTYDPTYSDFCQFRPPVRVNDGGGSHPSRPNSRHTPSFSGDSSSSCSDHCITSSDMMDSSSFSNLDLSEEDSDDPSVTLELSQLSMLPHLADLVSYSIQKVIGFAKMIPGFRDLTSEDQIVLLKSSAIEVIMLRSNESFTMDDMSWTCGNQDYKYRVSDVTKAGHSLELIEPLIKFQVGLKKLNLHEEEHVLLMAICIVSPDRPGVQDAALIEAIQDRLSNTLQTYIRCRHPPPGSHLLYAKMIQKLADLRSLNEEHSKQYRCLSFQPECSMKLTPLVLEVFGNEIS
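Fluorescence polarization assay of small-molecule disruption of VDR binding to coregulator peptide SRC2-3. Compounds and controls pin-transferred, then read after 2 h incubation at ambient room temperature.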
GCN5L2 inh – GCN5L2 (KAT2A) acetyltransferase inhibition. GCN5L2 HAT assay, ThioGlo1 CoA-SH fluorescence. 390,000 tested, 0.21% active. Potency, µM (highest dose often 58.9 µM), without a hit: at the top dose activity change, negative = inhibition, hits mostly inhibitors; also: potency is read from the fitted curve at half-maximal effect; % is scaled to controls: 0 for no effect and ±100 for the full control effect
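Enzyme at 20nM final was mixed with library compounds for 15 min at room temperature. Peptide H3(1-25) at 75uM, acetyl-CoA at 70uM and ThioGlo1 at 50uM were then added. Plates were read immediately and after 20 min (Ex340nm/Em540nm).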
Active calls of the source: *; ? = inconclusive; / = no result given; ! = not confirmed by another sample. Unless noted, calls follow the shape of the dose curve; as a rule, active = well fitted curve in the direction sought with a large enough effect; inconclusive = small, poorly fitted or top-dose-only effect, or another doubt; inactive = no such curve, though single readings can be large; an effect the other way counts as inactive or inconclusive.

SMILES | Rango-impB inh | Rango release inh | PLK1 PBD block | PI5P4K alpha inh | VDR inh | GCN5L2 inh
COc1cc(/C=C2\CCC/C(=C\c3ccc(O)c(OC)c3)C2=O)ccc1O | ? | ? | -10% | -8 | 25µM*! | ?
Clc1ccc(Cl)c(-c2nn3c(Cn4cnc5ccccc54)nnc3s2)c1 | 0% | -4% | -11% | / | -1% | /
Cc1cc2c(cc(C(=O)OCC(=O)NC3CCCCC3)n2C)o1 | 1% | -2% | 27µM* | -16 | ? | /
O=C1C=CC(=O)N1CCCCCCCCCCN1C(=O)C=CC1=O | 1% | -11% | 1.2µM* | -51* | 16µM* | /
Cc1onc(C(=O)Nc2sc3c(c2C#N)CCCC3)c1[N+](=O)[O-] | 1% | 5% | 27µM* | -4 | ? | -3%
CCc1cccc(-n2nnc(-c3nsc(NC(=O)c4cccs4)n3)c2C)c1 | / | / | / | / | 6% | 2%
CC(=O)c1ccc(NS(=O)(=O)c2cc3c(cc2C)N(C)CCO3)cc1 | 3% | -1% | 24µM* | -11 | -17% | -4%
CCC(CC)c1nnc(NC(=O)COc2ccc3c(c2)OCO3)s1 | 2% | 8% | 13µM* | -27 | 79µM* | -14%
O=C1/C(=C/c2ccncc2)CCc2ccccc21 | -1% | 0% | -4% | ? | ? | -17%
Cc1ccc(NC(=O)Nc2nnc(SCC(=O)N3CCCCC3)s2)cc1 | / | / | / | / | 8% | 1%
CCN(CC)S(=O)(=O)c1ccc2c(c1)c(=O)c(C(=O)NCc1ccccc1Cl)cn2C | / | / | / | / | -17% | -5%
COC(=O)c1ccc(C(=O)N(Cc2ccccc2)c2ccccc2)cc1 | -3% | 12% | -12% | 4 | 1% | -34%
O=C(/C=C/c1c[nH]c2ccccc12)c1ccccc1 | ? | ? | 2% | 13 | -12% | -10%
COc1ccc(-c2ccc(OC)cc2)cc1 | 2% | 18% | 2% | -4 | -2% | -7%
CCOc1ccc(/C=C/c2nc(C#N)c(N(C)C)o2)cc1 | / | / | / | / | 14% | -14%
COc1ccc(CCNC(=O)c2ccn[nH]2)cc1OC | -4% | 8% | 3µM* | ? | -25% | -10%
S=c1nc(-c2ccccc2)[nH]n1-c1ccccc1 | -2% | 1% | 0% | / | -31% | 13µM*
Cc1ccc(CN2CCN(/N=C/c3cc(Br)cc(Br)c3O)CC2)cc1 | -2% | -19% | 17µM* | -7 | ? | -10%
O=C(/C=C\c1ccccc1)Nc1ccc(NC(=O)c2ccco2)cc1 | 1% | 0% | 3.4µM* | ? | 20µM* | 2%
CS(=O)(=O)N1CCC(C(=O)N2CCN(c3ccccc3F)CC2)CC1 | -3% | 7% | 19µM* | -22 | ? | 3%
CC(C)c1c(O)nc(SCC(=O)N2CCCCC2)[nH]c1=O | -3% | 5% | 3% | -4 | -10% | 4%
COc1ccc(C(=O)N/C(=C\c2cn(C)c3ccccc23)C(=O)N2CCN(C)CC2)cc1OC | 2% | -2% | 27µM* | -12 | ? | -26%
O=[N+]([O-])c1ccccc1-c1ccc(C(=S)N2CCN(c3ccccc3)CC2)o1 | 0% | -1% | 24µM* | -2 | 79µM* | -15%
CCOC(=O)c1c(NS(=O)(=O)Cc2ccccc2)sc2c1CCCC2 | ? | -3% | ? | / | 7% | -9%
C[C@H](NC(=O)OC(C)(C)C)c1nnc(SCc2c(F)cccc2Cl)o1 | / | / | / | / | 89µM* | -8%
SMILES | Rango-impB inh | Rango release inh | PLK1 PBD block | PI5P4K alpha inh | VDR inh | GCN5L2 inh
CCOC(=O)c1c(C)[nH]c(C(=O)/C(C#N)=C/c2ccc(OC)c(OC)c2)c1C | 5% | 1% | 17µM* | -4 | -22% | -5%
COc1ccccc1Nc1nc2c(s1)CCC2 | 0% | -7% | 27µM* | -13 | -18% | -6%
O=C(CCCOc1ccc(Cl)cc1Cl)n1nnc2ccccc21 | -4% | 12% | 8.4µM* | 0 | 71µM* | -4%
CCN(CC)S(=O)(=O)c1ccc(NC(=O)Cc2cccs2)cc1 | -3% | -4% | 27µM* | ? | -15% | -15%
CCc1ccc(C(=O)CC2(O)C(=O)N(CCc3ccccc3)c3ccc(Cl)cc32)cc1 (stereo not drawn) | / | / | / | / | -12% | -10%
O=C(c1cc(COc2ccc(F)cc2Cl)on1)N1CCCCCCC1 | 1% | 0% | 19µM* | -6 | ? | -8%
COc1ccccc1OCC(O)CN1C(=O)NC(C)(C)C1=O (stereo not drawn) | -2% | 3% | 27µM* | 3 | -16% | -10%
COC(=O)c1ccc(NC(=S)NNC(=O)CC(C)C)cc1 | 2% | 3% | 27µM* | -12 | -20% | 45%
Oc1c(C(c2ccccn2)N2CCCCC2)cc(Cl)c2cccnc12 (stereo not drawn) | -1% | 14% | 30µM* | -25 | ? | -4%
CCC(=O)Nc1ccc(NC(=O)CSc2nnc(-c3ccc(O)cc3)n2CC2CCCO2)cc1 (stereo not drawn) | 1% | -9% | -9% | -4 | -14% | -8%
CN(C)Cc1ccccc1-c1ccc2ncnc(N(C)C)c2c1 | / | / | / | / | -4% | 1%
CCOC(=O)c1c[nH]c2c(Cl)ccc(Cl)c2c1=O | 0% | -21% | -7% | 2 | 9% | -1%
COc1ccc(C2/C=C\CN(C(=O)C3CCCC3)C(C)C(=O)N2Cc2ccc(F)cc2)cc1 (stereo not drawn) | / | / | / | / | -14% | /
Cc1nnc(NC(=O)c2ccco2)s1 | -2% | -3% | -11% | -8 | -5% | -7%
Cc1ccc(CNC(=O)CCCN2C(=O)COc3ccc(C)cc32)cc1 | / | / | / | / | 12% | -16%
O=C(OCC(=O)N1N=C(c2ccc(Cl)cc2)CC1c1ccco1)c1cncc(Br)c1 (stereo not drawn) | -2% | 0% | ? | -29 | 71µM* | -23%
N#CCC(=O)Nc1ccc(C(=O)OCC(=O)NC(=O)NCc2ccco2)cc1 | ? | -10% | 4% | -55* | -13% | -18%
O=C(O)c1ccc2c(c1)C(=O)N([C@H](Cc1ccc(O)c(O)c1)C(=O)O)C2=O | / | / | / | / | / | 1%
O=C(NNc1ccc(F)cc1F)c1cccs1 | / | / | / | / | -14% | /
CCN1CCc2c(sc(NC(=S)NC(=O)c3ccccc3)c2C#N)C1 | ? | ? | 11µM* | -62* | 79µM* | ?
O=C(Nc1ccc(Nc2ccncc2)cc1)c1ccc(Nc2ccnc3ccc([N+](=O)[O-])cc23)cc1[N+](=O)[O-] | 4% | -2% | -6% | -54* | 46% | 3%
CN=c1c([N+](=O)[O-])nn(-c2ccc3c(c2)OCCO3)n1O | -4% | 11% | 24µM* | 2 | -19% | -25%

Source: PubChem BioAssay (National Center for Advancing Translational Sciences (NCATS))
